# Data from PubChem BioAssay (NCI).
# This is part of a sample that, as a whole, favours compounds with a hit. Of some 79,000 tested, about 15% had one in any assay. A number with no mark means an inactive call. Activity calls are given as the source filed them. Cut-off read from the data, not from the text of the source: active = growth inhibition above about 70%; inactive = the rest.
# Legend:
# [1] = NCI Yeast Anticancer Drug Screen. Data for the rad52 strain (AID 147);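 note: 0% = growth of vehicle-treated control cultures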; conditions: S. cerevisiae rad52 mutant growth inhibition, hits give high values
# In short: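 DNA repair-defective yeast; compound exposure; growth scored against vehicle controls.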
# [2] = NCI Yeast Anticancer Drug Screen. Data for the wt1 strain (AID 149);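 note: 0% = growth of vehicle-treated wt1 cultures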; conditions: S. cerevisiae wt1 strain (SPY 50644) growth inhibition, hits give high values
# In short: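 Vehicle-normalised growth inhibition; strain wt1; compound exposure.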
# [3] = NCI Yeast Anticancer Drug Screen. Data for the rad50EPP+ strain (AID 151);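 note: 0% = growth of vehicle-treated control cultures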; conditions: S. cerevisiae rad50 mutant strain, hits give high values
# In short: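 rad50EPP+ yeast treated with test compounds. Readout: growth vs vehicle control.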
# [4] = NCI Yeast Anticancer Drug Screen. Data for the mgt1 strain (AID 153); conditions: S. cerevisiae mgt1 mutant growth inhibition, hits give high values
# In short: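 Growth inhibition relative to vehicle controls was scored for the mgt1 yeast strain after compound exposure.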
# [5] = NCI Yeast Anticancer Drug Screen. Data for the rad50 strain (AID 155);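 note: 0% = growth of vehicle-only cultures of the same strain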; conditions: S. cerevisiae rad50 strain growth inhibition, hits give high values
# In short: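 A DNA repair-deficient yeast mutant serves as the test organism; compound-induced growth inhibition is calculated against vehicle-treated cells.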
# [6] = NCI Yeast Anticancer Drug Screen. Data for the mec2-1 strain (AID 157); conditions: S. cerevisiae mec2-1 strain, hits give high values
# In short: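 Growth inhibition is read against vehicle-treated controls after compound exposure of the mec2-1 yeast strain, which is defective in DNA damage repair or cell cycle control.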
# [7] = NCI Yeast Anticancer Drug Screen. Data for the rad14 strain (AID 159);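 note: 0% = growth of vehicle-treated control cultures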; conditions: S. cerevisiae rad14 strain growth inhibition, hits give high values
# In short: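 Vehicle-treated cultures served as the baseline for growth inhibition of a DNA repair-mutant yeast strain exposed to each compound.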
# [8] = NCI Yeast Anticancer Drug Screen. Data for the sgs1 mgt1 strain (AID 161);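 note: 0% = growth of cultures given vehicle only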; conditions: S. cerevisiae sgs1 mgt1 strain, hits give high values
# In short: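 Growth of a repair-deficient yeast mutant was monitored after compound treatment and expressed as inhibition relative to vehicle-treated cultures.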
# [9] = NCI Yeast Anticancer Drug Screen. Data for the CLN2oe strain (AID 163);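 note: 0% = growth of vehicle-only control cultures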; conditions: S. cerevisiae CLN2oe strain, hits give high values
# In short: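 Compound-treated yeast; growth vs vehicle ctrl = % inhibition. Genetically altered strain (cell-cycle control).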
# [10] = NCI Yeast Anticancer Drug Screen. Data for the cln2 rad14 strain (AID 165);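 note: 0% = growth equal to vehicle treated cultures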; conditions: S. cerevisiae cln2 rad14 strain, hits give high values
# In short: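 Growth inhibition, relative to vehicle-treated controls, is the read-out. The test organism is a yeast strain with defined genetic alterations, cln2 rad14.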
# [11] = NCI Yeast Anticancer Drug Screen. Data for the bub3 strain (AID 167); conditions: S. cerevisiae bub3 mutant strain, hits give high values
# In short: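 Inhibition values come from growth of compound-treated mutant yeast normalised to vehicle-treated controls.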
# [12] = NCI Yeast Anticancer Drug Screen. Data for the wt2 strain (AID 169);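 note: 0% = growth of vehicle-treated yeast cultures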; conditions: S. cerevisiae wt2 strain growth inhibition, hits give high values
# In short: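 Compound exposure of yeast; growth compared with vehicle controls; inhibition reported.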
# [13] = NCI Yeast Anticancer Drug Screen. Data for the mlh1 strain (AID 171);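 note: 0% = growth of vehicle-treated control cultures of the same strain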; conditions: S. cerevisiae mlh1 strain growth inhibition, hits give high values
# In short: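 Compounds are applied to a genetically altered yeast strain, and its growth is compared with that of vehicle-treated cultures to give percent inhibition.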
# [14] = NCI Yeast Anticancer Drug Screen. Data for the sgs1 strain (AID 173);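 note: 0% = growth of vehicle-only control cultures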; conditions: S. cerevisiae sgs1 mutant, hits give high values
# In short: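 Compounds applied to genetically altered yeast; growth compared with vehicle-treated cultures to give % inhibition.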
# [15] = NCI Yeast Anticancer Drug Screen. Data for the mlh1 rad18 strain (AID 175); conditions: S. cerevisiae mlh1 rad18 strain growth inhibition, hits give high values
# In short: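 Cells of a genetically altered yeast strain, deficient in DNA damage repair, were treated with compound. Their growth was then compared with that of vehicle-treated cultures to give inhibition.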
# [16] = NCI Yeast Anticancer Drug Screen. Data for the rad18 strain (AID 177); conditions: S. cerevisiae rad18 mutant growth inhibition, hits give high values
# In short: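 Compounds are applied to a repair-deficient yeast strain, and growth is compared with that of vehicle-treated cultures to give percent inhibition.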
# [17] = at 5.0 µM (retest, dose inferred, filed as 0.5)
# [18] = at 50.0 µM (retest, dose inferred, filed as 5.0)
compound,measurement,setting,value
c1ccc2c(c1)Oc1cccc3cccc-2c13,growth inhibition,[1]; at 1.2 µM,5%
same,growth inhibition,[1]; at 3.7 µM,3%
same,growth inhibition,[1]; at 11.0 µM,5%
same,growth inhibition,[1]; at 33.0 µM,38%
same,growth inhibition,[1]; at 100.0 µM,58%
same,growth inhibition,[2]; at 1.2 µM,-11%
same,growth inhibition,[2]; at 3.7 µM,1%
same,growth inhibition,[2]; at 11.0 µM,-8%
same,growth inhibition,[2]; at 33.0 µM,3%
same,growth inhibition,[2]; at 100.0 µM,10%
same,growth inhibition,[3]; at 1.2 µM,11%
same,growth inhibition,[3]; at 3.7 µM,8%
same,growth inhibition,[3]; at 11.0 µM,34%
same,growth inhibition,[3]; at 33.0 µM,43%
same,growth inhibition,[3]; at 100.0 µM,63%
same,growth inhibition,[4]; at 1.2 µM,-1%
same,growth inhibition,[4]; at 3.7 µM,-8%
same,growth inhibition,[4]; at 11.0 µM,1%
same,growth inhibition,[4]; at 33.0 µM,16%
same,growth inhibition,[4]; at 100.0 µM,27%
same,growth inhibition,[5]; at 1.2 µM,-2%
same,growth inhibition,[5]; at 3.7 µM,8%
same,growth inhibition,[5]; [17],95% (active)
same,growth inhibition,[5]; at 11.0 µM,5%
same,growth inhibition,[5]; at 33.0 µM,23%
same,growth inhibition,[5]; [18],98% (active)
same,growth inhibition,[5]; at 50.0 µM,67.2%
same,growth inhibition,[5]; at 100.0 µM,62%
same,growth inhibition,[6]; at 1.2 µM,-6%
same,growth inhibition,[6]; at 3.7 µM,4%
same,growth inhibition,[6]; [17],99% (active)
same,growth inhibition,[6]; at 11.0 µM,-3%
same,growth inhibition,[6]; at 33.0 µM,2%
same,growth inhibition,[6]; [18],99% (active)
same,growth inhibition,[6]; at 50.0 µM,17.6%
same,growth inhibition,[6]; at 100.0 µM,20%
same,growth inhibition,[7]; at 1.2 µM,0%
same,growth inhibition,[7]; at 3.7 µM,6%
same,growth inhibition,[7]; at 11.0 µM,21%
same,growth inhibition,[7]; at 33.0 µM,36%
same,growth inhibition,[7]; at 100.0 µM,39%
same,growth inhibition,[8]; [17],0%
same,growth inhibition,[8]; [18],43%
same,growth inhibition,[8]; at 50.0 µM,47.6%
same,growth inhibition,[9]; at 1.2 µM,18%
same,growth inhibition,[9]; at 3.7 µM,16%
same,growth inhibition,[9]; at 11.0 µM,8%
same,growth inhibition,[9]; at 33.0 µM,14%
same,growth inhibition,[9]; at 100.0 µM,18%
same,growth inhibition,[10]; [17],34%
same,growth inhibition,[10]; [18],20%
same,growth inhibition,[10]; at 50.0 µM,25.4%
same,growth inhibition,[11]; at 1.2 µM,6%
same,growth inhibition,[11]; at 3.7 µM,-6%
same,growth inhibition,[11]; [17],-5%
same,growth inhibition,[11]; at 11.0 µM,-3%
same,growth inhibition,[11]; at 33.0 µM,17%
same,growth inhibition,[11]; [18],55%
same,growth inhibition,[11]; at 50.0 µM,56.4%
same,growth inhibition,[11]; at 100.0 µM,36%
same,growth inhibition,[12]; at 1.2 µM,2%
same,growth inhibition,[12]; at 3.7 µM,0%
same,growth inhibition,[12]; at 11.0 µM,1%
same,growth inhibition,[12]; at 33.0 µM,15%
same,growth inhibition,[12]; at 100.0 µM,36%
same,growth inhibition,[13]; at 1.2 µM,7%
same,growth inhibition,[13]; at 3.7 µM,15%
same,growth inhibition,[13]; at 11.0 µM,14%
same,growth inhibition,[13]; at 33.0 µM,31%
same,growth inhibition,[13]; at 100.0 µM,52%
same,growth inhibition,[14]; at 1.2 µM,11%
same,growth inhibition,[14]; at 3.7 µM,13%
same,growth inhibition,[14]; at 11.0 µM,13%
same,growth inhibition,[14]; at 33.0 µM,39%
same,growth inhibition,[14]; at 100.0 µM,60%
same,growth inhibition,[15]; [17],100% (active)
same,growth inhibition,[15]; [18],99% (active)
same,growth inhibition,[15]; at 50.0 µM,42.7%
same,growth inhibition,[16]; at 1.2 µM,22%
same,growth inhibition,[16]; at 3.7 µM,26%
same,growth inhibition,[16]; at 11.0 µM,25%
same,growth inhibition,[16]; at 33.0 µM,56%
same,growth inhibition,[16]; at 100.0 µM,71% (active)
CCOC(=O)c1cnc2c(C(F)(F)F)cccc2c1N=[N+]=[N-],growth inhibition,[1]; at 1.2 µM,3%
same,growth inhibition,[1]; at 3.7 µM,2%
same,growth inhibition,[1]; at 11.0 µM,2%
same,growth inhibition,[1]; at 33.0 µM,42%
same,growth inhibition,[1]; at 100.0 µM,95% (active)
same,growth inhibition,[2]; at 1.2 µM,10%
same,growth inhibition,[2]; at 3.7 µM,1%
same,growth inhibition,[2]; at 11.0 µM,1%
same,growth inhibition,[2]; at 33.0 µM,37%
same,growth inhibition,[2]; at 100.0 µM,87% (active)
same,growth inhibition,[3]; at 1.2 µM,4%
same,growth inhibition,[3]; at 3.7 µM,0%
same,growth inhibition,[3]; at 11.0 µM,-5%
same,growth inhibition,[3]; at 33.0 µM,86% (active)
same,growth inhibition,[3]; at 100.0 µM,97% (active)
same,growth inhibition,[4]; at 1.2 µM,0%
same,growth inhibition,[4]; at 3.7 µM,-2%
same,growth inhibition,[4]; at 11.0 µM,1%
same,growth inhibition,[4]; at 33.0 µM,52%
same,growth inhibition,[4]; at 100.0 µM,93% (active)
same,growth inhibition,[5]; at 1.2 µM,-6%
same,growth inhibition,[5]; at 3.7 µM,-17%
same,growth inhibition,[5]; [17],15%
same,growth inhibition,[5]; at 11.0 µM,20%
same,growth inhibition,[5]; at 33.0 µM,42%
same,growth inhibition,[5]; [18],8%
same,growth inhibition,[5]; at 50.0 µM,29.4%
same,growth inhibition,[5]; at 100.0 µM,95% (active)
same,growth inhibition,[6]; at 1.2 µM,-3%
same,growth inhibition,[6]; at 3.7 µM,-4%
same,growth inhibition,[6]; [17],2%
same,growth inhibition,[6]; at 11.0 µM,-4%
same,growth inhibition,[6]; at 33.0 µM,25%
same,growth inhibition,[6]; [18],-5%
same,growth inhibition,[6]; at 50.0 µM,17.6%
same,growth inhibition,[6]; at 100.0 µM,89% (active)
same,growth inhibition,[7]; at 1.2 µM,3%
same,growth inhibition,[7]; at 3.7 µM,4%
same,growth inhibition,[7]; at 11.0 µM,3%
same,growth inhibition,[7]; at 33.0 µM,52%
same,growth inhibition,[7]; at 100.0 µM,98% (active)
same,growth inhibition,[8]; [17],5%
same,growth inhibition,[8]; [18],31%
same,growth inhibition,[8]; at 50.0 µM,0.9%
same,growth inhibition,[9]; at 1.2 µM,-1%
same,growth inhibition,[9]; at 3.7 µM,-1%
same,growth inhibition,[9]; at 11.0 µM,-2%
same,growth inhibition,[9]; at 33.0 µM,21%
same,growth inhibition,[9]; at 100.0 µM,73% (active)
same,growth inhibition,[10]; [17],45%
same,growth inhibition,[10]; [18],24%
same,growth inhibition,[10]; at 50.0 µM,84.7% (active)
same,growth inhibition,[11]; at 1.2 µM,-2%
same,growth inhibition,[11]; at 3.7 µM,-3%
same,growth inhibition,[11]; [17],-3%
same,growth inhibition,[11]; at 11.0 µM,-4%
same,growth inhibition,[11]; at 33.0 µM,20%
same,growth inhibition,[11]; [18],91% (active)
same,growth inhibition,[11]; at 50.0 µM,67.3%
same,growth inhibition,[11]; at 100.0 µM,92% (active)
same,growth inhibition,[12]; at 1.2 µM,-1%
same,growth inhibition,[12]; at 3.7 µM,1%
same,growth inhibition,[12]; at 11.0 µM,2%
same,growth inhibition,[12]; at 33.0 µM,68%
same,growth inhibition,[12]; at 100.0 µM,99% (active)
same,growth inhibition,[13]; at 1.2 µM,-1%
same,growth inhibition,[13]; at 3.7 µM,0%
same,growth inhibition,[13]; at 11.0 µM,-1%
same,growth inhibition,[13]; at 33.0 µM,56%
same,growth inhibition,[13]; at 100.0 µM,98% (active)
same,growth inhibition,[14]; at 1.2 µM,1%
same,growth inhibition,[14]; at 3.7 µM,-2%
same,growth inhibition,[14]; at 11.0 µM,-7%
same,growth inhibition,[14]; at 33.0 µM,67%
same,growth inhibition,[14]; at 100.0 µM,97% (active)
same,growth inhibition,[15]; [17],1%
same,growth inhibition,[15]; [18],21%
same,growth inhibition,[15]; at 50.0 µM,94.8% (active)
same,growth inhibition,[16]; at 1.2 µM,-5%
same,growth inhibition,[16]; at 3.7 µM,-8%
same,growth inhibition,[16]; at 11.0 µM,-10%
same,growth inhibition,[16]; at 33.0 µM,40%
same,growth inhibition,[16]; at 100.0 µM,94% (active)
